What all share (experiment): NCI-60 one-dose screen, 48 h (100 = growth as untreated, 0 = no growth, -100 = all killed)
Conditions in all cases: 10 µM unless noted

For assay [1], the system named is MOLT-4 leukemia.
For assay [2], the system named is SR leukemia.
Assay [3] relates to RPMI-8226 leukemia.
Assay [4] has as its system OVCAR-8 ovarian.
In assay [5] the test system is OVCAR-5 ovarian.
The test system of assay [6] is OVCAR-4 ovarian.
Assay [7] has as its system SK-OV-3 ovarian.
The subject of assay [8] is IGROV1 ovarian.
Assay [9] relates to OVCAR-3 ovarian.
Assay [10] relates to HS 578T breast.
In assay [11] the test system is NCI/ADR-RES ovarian.
Assay [12] deals with T-47D breast.
Assay [13] deals with BT-549 breast.
Assay [14] deals with MDA-MB-435 melanoma.
In assay [15] the test system is SW-620 colon.
Assay [16] deals with MCF7 breast.
Assay [17] concerns KM12 colon.
Assay [18] concerns HCC-2998 colon.
In assay [19] the test system is HCT-116 colon.

Structures are written as SMILES. This is part of a sample that, as a whole, favours compounds with a hit. Of some 83,000 tested, about 20% had one in any assay.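 Compound tested at a single concentration for 48 hours in 96-well plates; a percent growth value below 10 was scored as active.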 Values without a mark were called inactive. Calls of active or inactive are those of the source.

`COC1CC2c3ccccc3C1C(C)=[N+]2C` (centres undefined): the growth in [1] is 101%; in assay [2], 105%; in [3] it was 75.3%; in assay [4], 96.6%; in assay [5], 93.8%; in [6] it was 83.7%. In addition, the growth is 105% in assay [7]; 92.5% in assay [8]; 102% in [9]; 105% in assay [10]; 78.7% in assay [11]; 107% in [12]. For the same compound, the growth is 87.4% in assay [13]; 100% in [14]; 104% in assay [15]; 97.3% in assay [16]; 104% in [17].

For the compound `CCCC[C@H](NC(=O)[C@H]1CCCN1C)C(=O)N(C)[C@H](C[C@@H](OC(C)=O)c1nc(C(=O)N[C@@H](Cc2ccccc2)C[C@H](C)C(=O)OCC)cs1)C(C)C`, the growth in [1] was 14.5%; in [2], 6.28% (active); in [3], 16.6%; in [4], 20%; in [5] it was 32.7%; in [6], 66.5%. For the same compound, the growth is 17.2% in assay [7]; 29.7% in [8]; 8.32% (active) in assay [9]; 12.6% in assay [10]; 7.13% (active) in assay [11]; 54.4% in [12]. Further, the growth is -21.7% (active) in assay [13]; -28.6% (active) in assay [14]; 22.1% in assay [15]; 14.2% in assay [18]; 13.6% in [17].

`NC(=O)C(Br)c1ccccc1` (centres undefined): the growth was 74.2% in assay [1]; 46.1% in [2]; 96.6% in [3]; 90.8% in [4]; 114% in [5]; 89.6% in [6]. Further, the growth in assay [7] was 117%; in assay [8], 80.3%; in assay [9] it was 91.9%; in assay [10], 103%; in assay [11], 105%; in assay [12], 95.3%. Further, the growth in assay [13] is 77.6%; in [14], 94.1%; in assay [15] it was 117%; in assay [19], 82.8%; in assay [18], 96.4%; in assay [17] it was 96.9%.

For `CC[S][Hg][Cl]`, the growth is 109% in assay [1]; 98.1% in [2]; 114% in [3]; 102% in assay [4]; 116% in [5]; 122% in assay [6]. Moreover, the growth is 110% in assay [7]; 112% in [8]; 109% in assay [9]; 106% in assay [10]; 106% in assay [11]; 122% in assay [12]. In addition, the growth in assay [13] was 111%; in [14], 98.7%; in assay [15], 106%; in [16], 93.3%; in [18] it was 111%; in assay [17] it was 107%.

For `O=C(Nc1ccc(Cl)cc1)Nc1nccs1`, the growth in [1] was 20.6%; in assay [2], 27.3%; in [3] it was 5.61% (active); in assay [4], 24.9%; in assay [5], 67.4%; in [6], 81.1%. Also, the growth was 33.1% in [7]; 33.6% in [8]; -26.6% (active) in assay [9]; 49.9% in assay [10]; 8.57% (active) in assay [11]; 40.1% in [12]. Also, the growth in assay [13] was 44.1%; in [14], -49.4% (active); in assay [15], 26.4%; in assay [16] it was 15.2%; in assay [18], 69.5%; in assay [17], 34.3%.

Turning to `CC(=O)O[C@H](C[C@H](C(C)C)N(C)C(=O)[C@@H](NC(=O)[C@H]1CCCN1C)C(C)C)c1nc(C(=O)N[C@@H](Cc2ccccc2)C[C@H](C)C(=O)O)c(C)s1`, the growth was 18.9% in [1]; 8.27% (active) in assay [2]; 19.8% in assay [3]; 17.9% in assay [4]; 36.1% in assay [5]; 48.2% in assay [6]. Besides, the growth in [7] was 6.85% (active); in [8], 30.2%; in [9], -22.9% (active); in assay [10], 23.8%; in assay [11], 5.87% (active); in assay [12] it was 50.6%. In addition, the growth in assay [13] is -22.7% (active); in assay [14], -5.47% (active); in assay [15] it was 25.1%; in assay [18], 21.9%; in assay [17] it was 8.49% (active).

Consider `CCC(O)(CN)c1ccccc1` (centres undefined), for which the growth in [1] is 105%; in [2], 100%; in [3], 102%; in assay [4] it was 97%; in assay [5], 105%; in assay [6], 111%. The growth in [7] was 98.4%; in [8], 97.9%; in assay [9], 114%; in [10], 102%; in assay [11] it was 105%; in assay [12] it was 99.6%. The growth was 104% in [13]; 105% in [14]; 102% in assay [16]; 99.8% in assay [19]; 106% in assay [18]; 103% in assay [17].

Turning to `COC(=O)[C@@H](C)C[C@H](Cc1ccccc1)NC(=O)c1cccc([C@@H](C[C@H](C(C)C)N(C)C(=O)[C@@H](NC(=O)[C@H]2CCCCN2C)C(C)C)OC(C)=O)n1`, the growth in assay [1] was 11.5%; in [2], 8.11% (active); in [3] it was 22.4%; in [4], 11.4%; in [5] it was 35.6%; in assay [6] it was 38.9%. Besides, the growth in [7] is 28.7%; in [8], 26.8%; in assay [9] it was -31.3% (active); in assay [10], 26.3%; in assay [11] it was 14.6%; in assay [12], 47.1%. Besides, the growth in assay [13] is -12.5% (active); in assay [14], -32.2% (active); in assay [15] it was 22%; in [16], 21.3%; in assay [18], 2.68% (active); in assay [17], 7.8% (active).

For `O=[N+]([O-])c1cc(I)cc([N+](=O)[O-])c1`, the growth is 97.1% in assay [1]; 104% in [2]; 101% in assay [3]; 108% in assay [4]; 119% in assay [5]; 79.4% in [6]. Besides, the growth was 125% in [7]; 108% in [8]; 107% in [9]; 122% in assay [10]; 96.6% in [11]; 95.8% in assay [12]. For the same compound, the growth in [13] was 101%; in assay [14], 101%; in assay [15] it was 106%; in [16], 80.7%; in assay [18], 104%; in [17], 102%.

The values above are taken from PubChem BioAssay (NCI).
